The record followed here is PubChem BioAssay (EPA / NIEHS).

Assay [1] can be described thus: ACEA_ER_80hr: ACEA Biosciences xCELLigence Real-Time Cell Analysis on Estrogen Receptor Agonism for Proliferation (AID 2282667; active = hit-call score of the fitted dose curve at least 0.9, where 1 is the maximum). The following applies: T47D proliferation, impedance (xCELLigence), 80 h. Put shortly: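 Real-time electrical impedance tracked growth of the human breast line T47D, with the 80 h post-dosing value used. Dosing spanned eight 1:4 steps down from a 100 uM final top concentration, run in duplicate.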

Assay [2] can be described thus: ATG_CRE_CIS: Attagene CIS-FACTORIAL HepG2 Assay for human cAMP Responsive Element (CRE) binding protein 3 (AID 2282926). The following applies: HepG2 CRE cis-reporter, Attagene multiplexed mRNA; actives raise or lower the signal. Put shortly: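 Assay format: transient reporter transfection of HepG2, 24 h treatment, total RNA isolation with DNase I step. Reporter abundance read by fluorescence after PCR and capillary separation; DMSO-normalised gain or loss fitting.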

The target of assay [3] is CCAAT/enhancer-binding protein beta (Homo sapiens) (UniProt P17676). The experiment in a line: ATG_C_EBP_CIS: Attagene CIS-FACTORIAL HepG2 Assay for human CCAAT/Enhancer Binding Protein (C/EBP) beta (AID 2282927). The note with it: HepG2 Attagene cis-factorial transcription factor reporter; actives raise or lower the signal. Put shortly:
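Changes in reporter mRNA, rather than exogenous chimeric receptor activity, reflect native C/EBP signalling in transfected HepG2 cells dosed for 24 h; transcripts are detected by RT-PCR and capillary electrophoresis.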

The nature of assay [4]: ATG_CMV_CIS: Attagene CIS-FACTORIAL HepG2 Assay for human CMV (Internal Marker) (AID 2282928).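 Also: endpoint acts as a background internal control marker rather than a target.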 The following applies: HepG2 CMV promoter reporter, transcription factor profiling; actives raise or lower the signal. Put shortly:
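Reporter transcripts from transfected HepG2 cells are isolated after 24 h of chemical dosing, reverse-transcribed and amplified. Fragments labeled with 6-FAM are cut with HpaI and quantified by capillary electrophoresis; DMSO defines baseline.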

Assay [5] in a line: ATG_DR4_LXR_CIS: Attagene CIS-FACTORIAL HepG2 Assay for human Liver X Receptor (LXR), DR4 submotif (AID 2282929). The following applies: HepG2 Attagene DR4 cis-reporter, mRNA transcription; actives raise or lower the signal. Put shortly: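 Measures endogenous transcription factor activity via a DR4-driven reporter transcript in human HepG2 cells. Compounds incubated 24 h; mRNA quantified by RT-PCR and capillary electrophoresis, analysed as gain or loss of signal versus DMSO.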

In assay [6] the target is Aryl hydrocarbon receptor (Homo sapiens) (UniProt P35869). The experiment in a line: ATG_Ahr_CIS: Attagene CIS-FACTORIAL HepG2 Assay for human Aryl Hydrocarbon Receptor (Ahr) (AID 2282930). The following applies: HepG2 AhR cis-factorial reporter transcription; actives raise or lower the signal. Put shortly: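 HepG2, transient MRTU (cis) transfection, 24 h exposure. RNA → cDNA → PCR → 6-FAM primer extension → HpaI 2 h 37 C → CE. Fit: bidirectional, DMSO baseline.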
Sequence of Aryl hydrocarbon receptor (Homo sapiens) (P35869 whole entry, looked up): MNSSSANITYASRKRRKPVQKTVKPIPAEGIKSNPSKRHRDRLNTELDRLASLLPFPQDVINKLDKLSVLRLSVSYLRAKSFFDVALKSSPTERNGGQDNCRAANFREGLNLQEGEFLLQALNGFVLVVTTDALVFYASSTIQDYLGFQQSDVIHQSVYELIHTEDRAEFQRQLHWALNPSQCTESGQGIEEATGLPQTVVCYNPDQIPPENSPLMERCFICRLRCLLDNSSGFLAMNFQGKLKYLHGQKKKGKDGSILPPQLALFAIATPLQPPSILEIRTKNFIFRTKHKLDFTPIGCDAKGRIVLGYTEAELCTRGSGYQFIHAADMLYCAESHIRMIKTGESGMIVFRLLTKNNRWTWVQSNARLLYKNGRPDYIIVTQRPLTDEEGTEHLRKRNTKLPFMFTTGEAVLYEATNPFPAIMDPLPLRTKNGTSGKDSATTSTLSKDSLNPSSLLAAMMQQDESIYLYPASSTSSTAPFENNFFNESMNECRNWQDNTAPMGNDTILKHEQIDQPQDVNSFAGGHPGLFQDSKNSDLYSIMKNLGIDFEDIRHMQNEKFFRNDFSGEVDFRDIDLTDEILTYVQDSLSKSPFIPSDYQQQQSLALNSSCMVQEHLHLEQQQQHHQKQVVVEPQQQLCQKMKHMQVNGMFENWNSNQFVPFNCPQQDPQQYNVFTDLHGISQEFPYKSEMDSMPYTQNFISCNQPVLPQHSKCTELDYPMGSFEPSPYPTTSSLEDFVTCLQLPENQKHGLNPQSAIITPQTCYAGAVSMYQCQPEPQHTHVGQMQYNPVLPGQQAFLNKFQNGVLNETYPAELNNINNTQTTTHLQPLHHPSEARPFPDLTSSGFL

The nature of assay [7]: ATG_AP_2_CIS: Attagene CIS-FACTORIAL HepG2 Assay for human Activator Protein 2 (AP-2) (AID 2282932). The note with it: HepG2 AP-2 cis-reporter, Attagene transcription factor profiling; actives raise or lower the signal. Put shortly:
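Transiently transfected HepG2 cells are exposed to chemical for 24 h. Reporter transcripts are then measured as fluorescence following RT-PCR and capillary separation, and gain- or loss-of-signal is fitted relative to DMSO.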

Assay [8] in a line: ATG_BRE_CIS: Attagene CIS-FACTORIAL HepG2 Assay for human Bone Morphogenetic Protein (BMP) Response Element (BRE) (AID 2282933). The following applies: HepG2 BMP response element reporter, Attagene transcription factor profiling; actives raise or lower the signal. Put shortly: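 HepG2 cells transiently transfected with multiplexed cis-element reporter units were dosed with chemical for 24 h. Reporter mRNA was measured by RT-PCR with fluorescent labelling, HpaI digestion and capillary electrophoresis; bidirectional fitting relative to DMSO.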

Assay [9] has as its target Retinoic acid receptor alpha (Homo sapiens) (UniProt P10276). Description: ATG_DR5_RAR_CIS: Attagene CIS-FACTORIAL HepG2 Assay for human Retinoic Acid Receptor Alpha (RARE), DR5 submotif (AID 2282934).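 As to AC50: reporter responds to endogenous RAR alpha beta and gamma in HepG2 not RARA alone.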 The following applies: HepG2 Attagene cis-factorial RARE DR5 reporter, mRNA; actives raise or lower the signal. Put shortly:
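HepG2, transient cis-reporter transfection, 24 h exposure. mRNA readout: RT-PCR, FAM label, HpaI cut, capillary electrophoresis. DMSO baseline, gain/loss fitting.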

Assay [10] has as its target Transcription factor E2F1 (Homo sapiens) (UniProt Q01094). Description: ATG_E2F_CIS: Attagene CIS-FACTORIAL HepG2 Assay for human E2F Transcription Factor 1 (AID 2282935). The note with it: HepG2 Attagene cis-reporter, E2F reporter RNA transcripts; actives raise or lower the signal. Put shortly:
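Fluorescent RT-PCR products, digested with HpaI for 2 h at 37 C, are separated by capillary electrophoresis. Source RNA comes from transfected HepG2 cultures treated for 24 h.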

The nature of assay [11]: ATG_E_Box_CIS: Attagene CIS-FACTORIAL HepG2 Assay for human Enhancer Box (E-box) (AID 2282936). The following applies: HepG2 E-box cis-reporter transcription, actives raise or lower the signal. Put shortly: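 Fluorescent reporter fragments separated by capillary electrophoresis gave the signal; mRNA came from HepG2 cells transfected with cis-element reporters and treated 24 h. Curves fitted bidirectionally relative to DMSO controls.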

Assay [12] is described as follows: ATG_M_61_CIS: Attagene CIS-FACTORIAL HepG2 Assay for M61 Transcription Factor (Internal Marker) (AID 2282937). The following applies: HepG2 Attagene CIS-FACTORIAL M61 internal marker reporter; actives raise or lower the signal. Put shortly: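 Fluorescence from labelled cDNA fragments, separated by capillary electrophoresis, quantifies reporter induction. HepG2 cells bearing transiently transfected cis-promoter MRTUs were incubated with test chemical for 24 h; DMSO defined baseline for gain/loss fitting.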

The nature of assay [13]: ATG_EGR_CIS: Attagene CIS-FACTORIAL HepG2 Assay for human Early Growth Response 1 (EGR1) (AID 2282938). The following applies: HepG2 Attagene CIS-FACTORIAL EGR reporter mRNA; actives raise or lower the signal. Put shortly:
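Cell-based multiplex transcription assay: HepG2 carrying transfected cis-element reporter units, 24 h chemical treatment. Fluorescence from capillary electrophoresis of RT-PCR products gives mRNA levels; fitting is bidirectional relative to DMSO.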

Assay [14] is described as follows: ATG_M_19_CIS: Attagene CIS-FACTORIAL HepG2 Assay for M19 Transcription Factor (Internal Marker) (AID 2282939). The note with it: HepG2 Attagene CIS-FACTORIAL M19 internal marker reporter; actives raise or lower the signal. Put shortly:
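HepG2 cells transiently transfected with cis-regulated multiple reporter transcription units were dosed for 24 h; reporter mRNA was quantified by RT-PCR, 6-FAM primer-extension labelling, HpaI digestion and capillary electrophoresis, with bidirectional fitting against DMSO baseline.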

The nature of assay [15]: ATG_ERE_CIS: Attagene CIS-FACTORIAL HepG2 Assay for Estrogen Response Element (ERE) (AID 2282940). The following applies: HepG2 ERE cis-reporter, Attagene RNA transcript; actives raise or lower the signal. Put shortly:
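HepG2 cells transiently transfected with cis-promoter-driven multiplexed reporter transcription units report endogenous TF activity. After 24 h compound exposure, reporter mRNA is quantified by RT-PCR with capillary electrophoresis fluorescence; bidirectional fitting versus DMSO baseline.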

Assay [16] deals with Hepatocyte nuclear factor 3-beta (Homo sapiens) (UniProt Q9Y261). Description: ATG_FoxA2_CIS: Attagene CIS-FACTORIAL HepG2 Assay for human Forkhead box A2 (FOXA2) (AID 2282942). The note with it: HepG2 cis-reporter transcription factor activity, 24 h; actives raise or lower the signal. Put shortly: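 In transiently transfected human HepG2 cells, promoter-driven reporter mRNA levels after 24 h chemical exposure are determined via RT-PCR with capillary electrophoresis. DMSO serves as baseline for bidirectional fitting.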
Sequence of Hepatocyte nuclear factor 3-beta (Homo sapiens) (Q9Y261 whole entry, looked up): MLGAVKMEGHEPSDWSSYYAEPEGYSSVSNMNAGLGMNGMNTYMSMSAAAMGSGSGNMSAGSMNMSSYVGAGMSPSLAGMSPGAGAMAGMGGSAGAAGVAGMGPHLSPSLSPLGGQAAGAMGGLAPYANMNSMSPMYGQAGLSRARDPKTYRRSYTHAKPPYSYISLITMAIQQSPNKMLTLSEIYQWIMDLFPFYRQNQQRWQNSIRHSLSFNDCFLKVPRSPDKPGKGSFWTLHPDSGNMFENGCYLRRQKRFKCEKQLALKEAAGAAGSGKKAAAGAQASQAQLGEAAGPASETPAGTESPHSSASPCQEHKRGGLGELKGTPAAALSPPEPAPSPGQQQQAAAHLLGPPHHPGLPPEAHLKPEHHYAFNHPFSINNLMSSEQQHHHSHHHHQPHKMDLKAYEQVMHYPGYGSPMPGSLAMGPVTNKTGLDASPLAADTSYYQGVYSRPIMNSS

Assay [17] can be described thus: ATG_FoxO_CIS: Attagene CIS-FACTORIAL HepG2 Assay for human Forkhead box O (FoxO) (AID 2282943). The following applies: HepG2 Attagene cis-reporter, FoxO element, mRNA; actives raise or lower the signal. Put shortly:
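Human hepatoma HepG2 cells carry transiently introduced reporter transcription units controlled by cis promoter elements. Chemical treatment lasted 24 h, and mRNA signal was compared with DMSO.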

Assay [18] in a line: ATG_GATA_CIS: Attagene CIS-FACTORIAL HepG2 Assay for human GATA Binding Protein (AID 2282944). The note with it: HepG2 GATA cis-element reporter, Attagene multiplex mRNA; actives raise or lower the signal. Put shortly:
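HepG2 cells transiently transfected with multiplexed cis-element reporter units reflecting endogenous transcription factor activity; reporter mRNA measured after 24 h dosing by RT-PCR, 6-FAM labeling, HpaI digestion and capillary electrophoresis. Bidirectional fitting versus DMSO baseline.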

Assay [19] is described as follows: ATG_Ets_CIS: Attagene CIS-FACTORIAL HepG2 Assay for human Erythroblast Transformation Specific (ETS) (AID 2282941). The note with it: HepG2 ETS cis-reporter transcription, actives raise or lower the signal. Put shortly:
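Bidirectional fit versus DMSO of reporter mRNA signal, detected by RT-PCR and capillary electrophoresis in HepG2 cells transiently transfected with cis-element reporters and dosed 24 h.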

Inconclusive results are not listed. Active and inactive are the calls of the source. The calls were made as follows, unless noted: active = hit-call score of the fitted dose curve at least 0.9, where 1 is the maximum; inactive = score below 0.9.

Sequence of Retinoic acid receptor alpha (Homo sapiens) (P10276 whole entry, looked up): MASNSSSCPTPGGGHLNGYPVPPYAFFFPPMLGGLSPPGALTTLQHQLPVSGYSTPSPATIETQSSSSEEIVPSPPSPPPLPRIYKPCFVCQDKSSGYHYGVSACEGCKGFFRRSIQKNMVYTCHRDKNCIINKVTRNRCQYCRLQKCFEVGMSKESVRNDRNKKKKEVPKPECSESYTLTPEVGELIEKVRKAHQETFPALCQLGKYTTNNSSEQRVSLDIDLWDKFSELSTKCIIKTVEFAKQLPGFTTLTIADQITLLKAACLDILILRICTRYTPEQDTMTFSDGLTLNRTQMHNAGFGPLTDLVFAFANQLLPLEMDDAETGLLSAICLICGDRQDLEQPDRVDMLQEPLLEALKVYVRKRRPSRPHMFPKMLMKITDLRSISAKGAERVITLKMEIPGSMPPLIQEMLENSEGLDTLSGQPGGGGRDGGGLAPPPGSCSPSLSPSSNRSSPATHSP
Sequence of CCAAT/enhancer-binding protein beta (Homo sapiens) (P17676 whole entry, looked up): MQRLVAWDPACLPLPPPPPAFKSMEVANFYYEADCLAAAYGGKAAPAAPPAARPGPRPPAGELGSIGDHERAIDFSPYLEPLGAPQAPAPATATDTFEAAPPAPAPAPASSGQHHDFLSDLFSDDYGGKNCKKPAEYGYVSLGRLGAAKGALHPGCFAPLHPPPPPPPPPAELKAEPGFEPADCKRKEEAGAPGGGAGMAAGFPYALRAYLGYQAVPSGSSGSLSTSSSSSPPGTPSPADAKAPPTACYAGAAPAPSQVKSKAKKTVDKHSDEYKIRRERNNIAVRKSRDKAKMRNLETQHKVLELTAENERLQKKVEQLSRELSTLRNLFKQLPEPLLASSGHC
Sequence of Transcription factor E2F1 (Homo sapiens) (Q01094 whole entry, looked up): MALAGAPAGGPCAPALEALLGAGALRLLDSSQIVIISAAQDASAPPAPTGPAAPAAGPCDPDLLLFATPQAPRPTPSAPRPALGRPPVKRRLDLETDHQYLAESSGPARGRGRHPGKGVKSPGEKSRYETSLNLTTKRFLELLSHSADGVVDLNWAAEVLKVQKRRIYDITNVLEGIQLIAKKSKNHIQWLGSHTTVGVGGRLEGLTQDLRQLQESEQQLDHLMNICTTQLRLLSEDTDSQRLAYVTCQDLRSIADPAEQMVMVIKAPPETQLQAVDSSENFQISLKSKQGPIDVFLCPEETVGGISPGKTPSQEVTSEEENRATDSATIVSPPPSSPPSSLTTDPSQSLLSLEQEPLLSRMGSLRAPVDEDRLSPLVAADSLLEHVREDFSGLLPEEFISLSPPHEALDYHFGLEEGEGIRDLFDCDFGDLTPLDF

`O=C(O)c1cc(O)c2ccccc2c1O`: the compound was classed as inactive in [1], in [2], in assay [4], in assay [7], in assay [8] and in [12]. The call in assay [13], in assay [14], in assay [16] and in assay [18] was inactive. Besides, the AC50 (commonly the midpoint of the concentration-response curve, whichever way the signal moves) is 5.04 µM (active) in assay [3]; 42.5 µM (active) in [5]; 30.5 nM (active) in assay [6]; 22.8 µM (active) in assay [9]; 59.1 µM (active) in assay [10]; 8.86 µM (active) in [11]. For the same compound, the values for the AC50 in assay [15] and in assay [17] were 0.513 µM (active) and 52 µM (active), respectively.

On to `Cc1noc(NS(=O)(=O)c2ccc(N)cc2)c1C`, for which the outcome in assay [1], in assay [2], in assay [3], in [4], in [5] and in [6] was inactive. Also, the call in [7], in [8], in assay [10], in [11], in assay [12] and in assay [13] was inactive. Also, the outcome in assay [14], in assay [15], in [19], in assay [16] and in assay [18] was inactive.

For `Oc1ccccc1Cc1ccccc1O`, the outcome in [1], in [2], in assay [3], in assay [4], in assay [6] and in assay [7] was inactive. For the same compound, the call in [8], in assay [9], in [10], in [11], in assay [12] and in assay [14] was inactive. For the same compound, the result in assay [16], in assay [17] and in [18] was inactive. For the same compound, the AC50 in assay [5] was 114 µM (active); in [13] it was 72.5 µM (active); in assay [15] it was 27.7 µM (active).

`CCCC1CCCC(=O)O1` (stereo unspecified): the result in assay [1], in [2], in [3], in assay [4], in assay [5] and in [6] was inactive. Besides, the call in assay [7], in assay [8], in assay [9], in assay [10], in assay [12] and in [13] was inactive. In addition, the compound was called inactive in assay [14], in assay [19], in assay [16], in [17] and in [18]. In assay [15], the AC50 is 21.3 µM (active).
